Drawing on PubChem BioAssay, this text covers z-score for 27 compounds.

Values without a mark were called inactive. No rule for the calls is given here.

The assay is described as follows: blockers of DNA damage checkpoint Chk1 activation – imaging, HeLa, hydroxyurea, phospho-Chk1 antibody, percent positive cells, primary screen (AID 1186). Particulars: hydroxyurea-induced phospho-Chk1 immunofluorescence imaging, higher = more signal.
For the compound `COC(=O)[C@@]1(Cc2ccc(F)cc2)[C@H]2c3cc(C(=O)N(C)C)n(Cc4ccc(O)c(OC)c4)c3C[C@H]2CN1C(=O)c1ccccc1`, the z-score was -0.156.
With `CO[C@H]1O[C@H](CO)[C@@H](OC(=O)Nc2cccc(F)c2)[C@H](OC(=O)Nc2ccccc2-c2ccccc2)[C@H]1OC(=O)Nc1ccccc1-c1ccccc1`, the z-score was -0.788.
As for `C=C(CCCC)/C(=C/C[C@H](OC(C)=O)c1ccc(OCCO)cc1)c1cc(C(=O)OC)ccc1OC`, the z-score was -1.09.
For `COCCCNC(=O)[C@@]1(Sc2ccc(C)cc2)CC(=O)N(Cc2ccccc2Cl)[C@@H]1c1ccc(CO)cc1I`, the z-score was 0.234.
Take `COc1cccc(/C=C(\C#N)C(=O)Nc2c(C)n(C)n(-c3ccccc3)c2=O)c1`: the z-score was -0.252.
As to `CS(=O)(=O)CCOC(=O)C1=CC(CCCO)=CC(C2CC2)N(Cc2cccc(OC(F)(F)F)c2)C=C1C(=O)OCCS(C)(=O)=O` (configuration not stated), the z-score is -0.002.
As for `COc1ccc(C#Cc2ccc3c(c2)[C@]2(C(=O)N3)[C@H](C(=O)Nc3nc4ccccc4s3)[C@H]3C(=O)O[C@H](c4ccccc4)[C@H](c4ccccc4)N3[C@@H]2c2ccccc2OCCO)cc1`, the z-score is -0.347.
Regarding `C=C[C@@H](C)[C@@H](OC(=O)Nc1ccc(SC)cc1)c1ccc(OCCO)cc1`, the z-score was 0.129.
For the compound `CC(=O)N1CC(C(O)C2C=CC3C(=O)NC(=O)C3N2Nc2ccc(Cl)cc2Cl)c2ccccc21` (configuration not stated), the z-score is 0.358.
Consider `CC(C)C[C@@H]1NC(=O)[C@H]2C[C@@H](C(=O)NCCCCCN)[C@@H](c3cccc(OCCO)c3)N2C1=O`, for which the z-score is -0.242.
As for `C=C(/C(=C/C[C@@H](OC(C)=O)c1ccc(CO)o1)c1cc(C(=O)OC)ccc1OC)C(C)C`, the z-score is 0.623.
On to `O=C1OCC=C[C@H]2OC34C=CCN(c5ccc6ccccc6c5)C(=O)[C@H]3N(CCCCCO)C(=O)[C@@H]4[C@@H]12` (some centres not stated), for which the z-score was 0.464.
`COC(=O)[C@@]1(Cc2ccccc2)[C@H]2c3cc(C(=O)N4CCCC4)n(CCSCCO)c3C[C@H]2CN1C(=O)c1ccccc1`: the z-score is 1.45.
Turning to `NC(=O)[C@@H]1[C@H]2C(=O)O[C@H](c3ccccc3)[C@H](c3ccccc3)N2[C@H](c2ccc(OCCO)cc2)[C@@]12C(=O)Nc1ccc(C#CCCO)cc12`, the z-score was -0.504.
For `[N-]=[N+]=Nc1ccccc1C[C@]1(C(=O)NCc2ccccc2)COC(c2ccc(OCCCO)cc2)=N1`, the z-score is -0.364.
As for `CN1C(=O)[C@@]2(Cc3ccccc3)N=C(c3ccc(OCCCO)cc3)O[C@H]2c2ccccc21`, the z-score is -0.632.
For `CCOC(=O)C[C@H]1[C@H](OC(=O)c2ccccc2-c2ccccc2)[C@@H](NC(=O)c2ccc3ccccc3n2)c2cc(OCCCO)ccc2N1C(=O)c1ccccc1`, the z-score was 0.342.
Then `Nc1cc(Br)ccc1C(=O)O`, with 0.132.
For the compound `C=C(COC)C(=O)CC[C@@H](OC(=O)c1cccnc1)c1ccccc1OCCO`, the z-score is 0.329.
For `CCOC(=O)C1=C[C@@H](c2ccccc2)N(S(=O)(=O)c2ccc(C)cc2)[C@H]1c1ccccc1`, the z-score is 0.667.
The same measure for `CC(C)c1ccc(NN2C(C(O)Cc3ccccc3)C=CC3C(=O)N(c4ccccc4)C(=O)C32)cc1` (configuration not stated): 0.656; for `C=CCC(OC(C)=O)[C@@H]1[C@@H](N(Cc2ccc(-c3cccc(C(F)(F)F)c3)o2)C(=O)Cc2ccc(OC)cc2)c2cc(OCCCO)ccc2N1C(=O)Cc1ccc2ccccc2c1` (some centres not stated): 0.162.
Then `COCCOC(=O)N1C(=O)[C@@]2(c3cc(C#CCNC(N)=O)ccc31)[C@H](c1ccc(O)cc1)N1[C@H](c3ccccc3)[C@H](c3ccccc3)OC(=O)[C@H]1[C@@H]2C(N)=O`, with -0.0933.
With `C=CC1c2cc(O)c(OC)cc2CCN1Cc1ccc([N+](=O)[O-])o1` (configuration not stated), the z-score was -0.131.
On to `CC(=O)n1cc(C(O)C2C=CC3C(=O)N(c4ccccc4)C(=O)C3N2Nc2ccc(C(C)C)cc2)c2ccccc21` (configuration not stated), for which the z-score was 0.417.
With `CO[C@H]1O[C@H](CO)[C@@H](OC(=O)c2ccc(Br)cc2)[C@@H]2OC(=O)[C@H](Cc3ccccc3)C/C=C/C[C@@H](Cc3ccccc3)C(=O)O[C@@H]12`, the z-score is -0.708.
Turning to `CN(C)CCCC[C@@H]1NC(=O)[C@@H]2C[C@H](C(=O)O)[C@H](c3cccc(OCCO)c3)N2C1=O`, the z-score was 0.043.
